Experimental data taken from the supplement of paper PMC11006884.
Of roughly 6,500 targets only a part is listed; those with a hit were picked by preference. About 2% of all pairs of compound and target were hits.

compound: COC(=O)C#Cc1ccccc1 [methyl 3-phenylpropiolate]; test: log2 ratio of iodoacetamide-alkyne labeling of the cysteine site, DMSO over compound (competition); higher = stronger covalent engagement of the cysteine by the compound, active = 1 or more; conditions: 500 µM; treatment time 1 h; system: HEK293T cell lysate
In short: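 After 1 h at ambient temperature with vehicle or electrophile (500 µM), HEK293T lysate (2 mg/mL) was labelled for 1 h with iodoacetamide alkyne and clicked to sCIP-TMT reagents. Pooled samples were trypsin-digested overnight at 37 °C, streptavidin-enriched, acid-eluted and analysed by Orbitrap Eclipse LC-MS/MS with FAIMS, then quantified in FragPipe over three replicates with duplicate channels. A cysteine's log2 competition ratio is its mean control-channel over mean compound-channel reporter intensity. Cysteines quantified in only one replicate were not included.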

Sequence of UniProt O43837 (O43837 whole entry, looked up): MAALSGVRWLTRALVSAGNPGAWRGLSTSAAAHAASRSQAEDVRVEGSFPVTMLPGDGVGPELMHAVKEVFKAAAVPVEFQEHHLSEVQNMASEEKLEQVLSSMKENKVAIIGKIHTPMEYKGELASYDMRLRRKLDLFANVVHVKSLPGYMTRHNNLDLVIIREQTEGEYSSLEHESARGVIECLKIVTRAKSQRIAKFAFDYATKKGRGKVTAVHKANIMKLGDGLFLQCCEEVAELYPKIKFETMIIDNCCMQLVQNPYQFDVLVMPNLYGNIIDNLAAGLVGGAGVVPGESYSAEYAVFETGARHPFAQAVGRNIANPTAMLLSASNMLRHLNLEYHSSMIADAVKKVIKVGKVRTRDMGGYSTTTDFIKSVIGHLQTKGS
Sequence of UniProt O43353 (O43353 whole entry, looked up): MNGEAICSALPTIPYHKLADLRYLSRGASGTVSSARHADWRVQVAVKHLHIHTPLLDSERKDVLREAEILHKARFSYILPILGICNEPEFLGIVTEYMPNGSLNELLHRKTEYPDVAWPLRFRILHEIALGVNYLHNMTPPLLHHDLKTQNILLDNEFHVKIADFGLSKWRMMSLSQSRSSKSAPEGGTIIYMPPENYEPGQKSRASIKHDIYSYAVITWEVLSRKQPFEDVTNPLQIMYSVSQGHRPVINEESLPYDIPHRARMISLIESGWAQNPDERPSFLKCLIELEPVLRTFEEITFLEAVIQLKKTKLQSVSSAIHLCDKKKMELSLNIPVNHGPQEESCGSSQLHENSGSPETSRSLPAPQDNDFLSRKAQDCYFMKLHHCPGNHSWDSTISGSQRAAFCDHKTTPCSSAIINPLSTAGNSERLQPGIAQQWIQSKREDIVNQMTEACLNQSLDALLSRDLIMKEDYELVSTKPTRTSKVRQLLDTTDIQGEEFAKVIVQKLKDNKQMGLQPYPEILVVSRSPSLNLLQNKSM
Sequence of UniProt O15226 (O15226 whole entry, looked up): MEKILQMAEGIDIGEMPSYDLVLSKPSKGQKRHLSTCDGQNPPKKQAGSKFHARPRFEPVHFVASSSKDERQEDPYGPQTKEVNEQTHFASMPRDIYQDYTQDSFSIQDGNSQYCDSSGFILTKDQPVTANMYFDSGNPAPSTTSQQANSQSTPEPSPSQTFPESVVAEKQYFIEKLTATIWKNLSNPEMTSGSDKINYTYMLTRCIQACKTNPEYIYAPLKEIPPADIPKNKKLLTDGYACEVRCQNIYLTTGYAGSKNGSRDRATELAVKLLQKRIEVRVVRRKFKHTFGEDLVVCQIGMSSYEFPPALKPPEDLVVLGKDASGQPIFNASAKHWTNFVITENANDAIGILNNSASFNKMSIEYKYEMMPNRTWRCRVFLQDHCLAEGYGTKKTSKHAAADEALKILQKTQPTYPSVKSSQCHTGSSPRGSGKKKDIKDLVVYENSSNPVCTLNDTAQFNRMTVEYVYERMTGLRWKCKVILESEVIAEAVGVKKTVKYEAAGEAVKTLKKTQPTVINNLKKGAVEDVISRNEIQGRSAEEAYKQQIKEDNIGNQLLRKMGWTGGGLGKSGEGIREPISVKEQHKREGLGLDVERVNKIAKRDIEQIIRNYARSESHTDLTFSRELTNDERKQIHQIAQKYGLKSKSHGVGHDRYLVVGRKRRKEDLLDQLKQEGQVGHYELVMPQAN
Sequence of UniProt O60343 (O60343 whole entry, looked up): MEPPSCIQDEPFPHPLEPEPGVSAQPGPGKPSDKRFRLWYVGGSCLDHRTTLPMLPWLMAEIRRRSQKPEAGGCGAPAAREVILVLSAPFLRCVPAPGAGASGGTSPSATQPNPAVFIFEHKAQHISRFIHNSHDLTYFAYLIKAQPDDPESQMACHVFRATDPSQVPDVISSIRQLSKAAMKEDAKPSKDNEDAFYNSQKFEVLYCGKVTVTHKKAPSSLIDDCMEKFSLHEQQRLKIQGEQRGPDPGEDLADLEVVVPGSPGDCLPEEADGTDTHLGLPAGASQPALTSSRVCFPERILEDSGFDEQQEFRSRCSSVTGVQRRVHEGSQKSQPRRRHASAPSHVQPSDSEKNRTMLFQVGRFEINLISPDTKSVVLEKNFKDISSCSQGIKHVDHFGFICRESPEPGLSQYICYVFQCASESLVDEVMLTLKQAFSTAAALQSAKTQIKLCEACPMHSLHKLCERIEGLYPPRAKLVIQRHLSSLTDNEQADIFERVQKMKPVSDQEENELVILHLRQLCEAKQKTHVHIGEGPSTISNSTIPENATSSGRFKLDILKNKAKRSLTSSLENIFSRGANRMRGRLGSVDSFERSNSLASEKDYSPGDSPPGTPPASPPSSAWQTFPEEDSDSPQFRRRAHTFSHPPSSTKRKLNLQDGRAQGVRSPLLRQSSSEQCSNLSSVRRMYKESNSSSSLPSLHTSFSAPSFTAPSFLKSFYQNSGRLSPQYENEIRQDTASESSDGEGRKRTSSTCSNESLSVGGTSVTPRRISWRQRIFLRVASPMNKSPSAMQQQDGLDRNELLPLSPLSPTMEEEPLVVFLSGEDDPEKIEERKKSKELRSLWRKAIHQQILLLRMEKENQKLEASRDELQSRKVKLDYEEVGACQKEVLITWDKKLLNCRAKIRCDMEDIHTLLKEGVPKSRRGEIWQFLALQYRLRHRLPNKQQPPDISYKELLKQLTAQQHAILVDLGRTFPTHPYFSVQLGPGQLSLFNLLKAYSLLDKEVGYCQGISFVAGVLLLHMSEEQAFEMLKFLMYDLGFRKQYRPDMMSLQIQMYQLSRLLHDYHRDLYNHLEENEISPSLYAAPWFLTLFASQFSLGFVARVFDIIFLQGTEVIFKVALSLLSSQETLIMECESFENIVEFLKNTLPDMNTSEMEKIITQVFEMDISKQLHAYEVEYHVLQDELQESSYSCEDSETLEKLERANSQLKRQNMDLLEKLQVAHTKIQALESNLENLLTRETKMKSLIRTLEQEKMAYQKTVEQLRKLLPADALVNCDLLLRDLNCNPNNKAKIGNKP
Sequence of UniProt O15446 (O15446 whole entry, looked up): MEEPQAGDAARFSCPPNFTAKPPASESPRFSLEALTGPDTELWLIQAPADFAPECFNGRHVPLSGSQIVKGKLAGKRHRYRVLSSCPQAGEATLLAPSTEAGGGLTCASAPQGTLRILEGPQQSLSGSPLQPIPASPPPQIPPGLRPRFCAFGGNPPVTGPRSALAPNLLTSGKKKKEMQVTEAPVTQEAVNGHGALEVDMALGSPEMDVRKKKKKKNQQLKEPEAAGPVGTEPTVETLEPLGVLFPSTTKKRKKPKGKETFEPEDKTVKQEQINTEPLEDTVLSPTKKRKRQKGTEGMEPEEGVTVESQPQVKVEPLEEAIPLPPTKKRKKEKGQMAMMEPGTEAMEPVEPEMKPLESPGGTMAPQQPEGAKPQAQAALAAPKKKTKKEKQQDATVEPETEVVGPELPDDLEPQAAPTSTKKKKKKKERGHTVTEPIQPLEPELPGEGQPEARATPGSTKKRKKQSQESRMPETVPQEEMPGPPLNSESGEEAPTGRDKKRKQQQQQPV
Sequence of UniProt O15287 (O15287 whole entry): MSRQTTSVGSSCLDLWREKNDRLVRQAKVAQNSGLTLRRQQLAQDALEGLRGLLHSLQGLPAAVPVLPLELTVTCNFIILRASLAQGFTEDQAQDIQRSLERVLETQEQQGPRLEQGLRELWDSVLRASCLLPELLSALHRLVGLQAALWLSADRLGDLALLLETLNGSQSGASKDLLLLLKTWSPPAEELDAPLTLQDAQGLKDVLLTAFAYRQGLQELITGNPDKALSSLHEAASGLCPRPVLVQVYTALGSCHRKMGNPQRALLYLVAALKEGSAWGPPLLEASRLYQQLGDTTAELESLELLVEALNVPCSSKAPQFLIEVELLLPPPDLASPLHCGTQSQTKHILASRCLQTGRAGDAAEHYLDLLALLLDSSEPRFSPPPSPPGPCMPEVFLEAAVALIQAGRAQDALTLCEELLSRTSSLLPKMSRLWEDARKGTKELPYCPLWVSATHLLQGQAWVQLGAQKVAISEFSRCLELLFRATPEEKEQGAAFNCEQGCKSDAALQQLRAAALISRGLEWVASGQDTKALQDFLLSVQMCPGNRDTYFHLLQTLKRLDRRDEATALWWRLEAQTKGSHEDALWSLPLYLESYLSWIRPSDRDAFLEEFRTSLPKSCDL
Sequence of UniProt O14964 (O14964 whole entry, looked up): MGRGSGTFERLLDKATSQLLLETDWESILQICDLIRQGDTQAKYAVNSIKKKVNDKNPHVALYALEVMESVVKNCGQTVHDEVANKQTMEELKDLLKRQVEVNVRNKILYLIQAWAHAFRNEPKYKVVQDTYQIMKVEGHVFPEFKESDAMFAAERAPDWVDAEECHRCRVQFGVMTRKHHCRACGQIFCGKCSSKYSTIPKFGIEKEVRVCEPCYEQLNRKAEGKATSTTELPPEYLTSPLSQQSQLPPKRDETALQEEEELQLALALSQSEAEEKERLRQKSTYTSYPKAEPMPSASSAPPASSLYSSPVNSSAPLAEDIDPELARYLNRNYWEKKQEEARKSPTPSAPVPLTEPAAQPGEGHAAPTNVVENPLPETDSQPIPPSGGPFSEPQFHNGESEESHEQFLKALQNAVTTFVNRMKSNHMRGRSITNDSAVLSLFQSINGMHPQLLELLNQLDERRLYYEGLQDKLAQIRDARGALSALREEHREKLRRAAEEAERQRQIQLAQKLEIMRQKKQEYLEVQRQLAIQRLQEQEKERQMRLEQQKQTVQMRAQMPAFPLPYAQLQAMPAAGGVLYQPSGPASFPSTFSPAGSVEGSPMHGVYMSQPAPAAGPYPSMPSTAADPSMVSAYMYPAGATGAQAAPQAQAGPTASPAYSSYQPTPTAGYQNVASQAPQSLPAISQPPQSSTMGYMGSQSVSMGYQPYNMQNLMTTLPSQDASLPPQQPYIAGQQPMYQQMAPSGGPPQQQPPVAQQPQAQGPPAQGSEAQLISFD
Sequence of UniProt O75607 (O75607 whole entry, looked up): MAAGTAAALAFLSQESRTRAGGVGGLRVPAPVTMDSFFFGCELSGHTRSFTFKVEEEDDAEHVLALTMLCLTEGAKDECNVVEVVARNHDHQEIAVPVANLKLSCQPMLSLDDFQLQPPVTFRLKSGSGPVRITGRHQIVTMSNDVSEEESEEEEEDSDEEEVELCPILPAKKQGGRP

Target | log2 ratio of iodoacetamide-alkyne labeling
EIF5B C720 (UniProt O60841) | 0.266 (inactive)
TMEM189 C22 (UniProt A5PLL7) | 1.52 (active)
NKRF C37 (UniProt O15226) | 1.02 (active)
AP3D1 C137 (UniProt O14617) | 0.262 (inactive)
TBC1D4 C1277 (UniProt O60343) | 0.374 (inactive)
UniProt O60232_C56 | 0.126 (inactive)
SART1 C645 (UniProt O43290) | 0.0232 (inactive)
NPM3 C105 (UniProt O75607) | 0.636 (inactive)
PSIP1 C204 (UniProt O75475) | 0.31 (inactive)
NVL C391 (UniProt O15381) | 0.0922 (inactive)
KATNA1 C491 (UniProt O75449) | 0.112 (inactive)
ARHGEF11 C1166 (UniProt O15085) | 0.618 (inactive)
IDH3B C233 (UniProt O43837) | 0.394 (inactive)
HGS C166 (UniProt O14964) | 0.319 (inactive)
ANKRD17 C210 (UniProt O75179) | 0.398 (inactive)
ATP6V1G1 C104 (UniProt O75348) | 0.03 (inactive)
SIVA1 C6 (UniProt O15304) | 1.88 (active)
CD3EAP C107 (UniProt O15446) | 0.723 (inactive)
PFAS C1285 (UniProt O15067) | 1.36 (active)
AKAP8 C275 (UniProt O43823) | 1.06 (active)

Target | log2 ratio of iodoacetamide-alkyne labeling
TRAFD1 C476 (UniProt O14545) | 1.55 (active)
UniProt O43303_C535 | 0.837 (inactive)
POM121C C438 (UniProt A8CG34) | 1.04 (active)
PPFIA2 C143 (UniProt O75334) | -0.214 (inactive)
RPP40 C49 (UniProt O75818) | 0.0974 (inactive)
FANCG C417 (UniProt O15287) | 0.36 (inactive)
TMEM189 C21 (UniProt A5PLL7) | 1.52 (active)
NVL C192 (UniProt O15381) | 0.306 (inactive)
EIF5B C853 (UniProt O60841) | 1 (active)
UniProt O75153_C88 | 0.201 (inactive)
IGF2BP3 C546 (UniProt O00425) | 0.284 (inactive)
ZZEF1 C2466 (UniProt O43149) | -0.132 (inactive)
WASL C431 (UniProt O00401) | 1.06 (active)
RIPK2 C414 (UniProt O43353) | 1.35 (active)
UniProt O43929_C16 | 0.153 (inactive)
DNM1L C446 (UniProt O00429) | 0.102 (inactive)
PGRMC2 C159 (UniProt O15173) | 0.159 (inactive)
WDR46 C456 (UniProt O15213) | 0.493 (inactive)
PRPF6 C698 (UniProt O94906) | 0.0824 (inactive)
